The target of this assay is Luciferin 4-monooxygenase (Photinus pyralis) (UniProt P08659). As to the kind of experiment: FLuc inhibitory activity for the follow-up compounds in a biochemical assay with 1mM ATP. The essentials:
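qHTS, 12 concentrations from ~60uM down to 0.3nM, against 10nM firefly luciferase; substrates at 1mM ATP and 10uM D-luciferin, in 50mM Tris acetate pH 7.5, 10mM Mg acetate; light output imaged.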

These results are taken from PubChem BioAssay AID602364 (National Center for Advancing Translational Sciences (NCATS), 2012).

Records with an inconclusive call do not appear. Where a call stands in place of a potency, no number is given. Activity calls are given as the source filed them. Calls follow the shape of the dose curve; as a rule, active = well fitted inhibition curve with a large enough effect; inconclusive = small, poorly fitted or top-dose-only effect; inactive = flat fitted curve, though single readings scatter.

Chain of Luciferin 4-monooxygenase (Photinus pyralis) (P08659 whole entry, looked up): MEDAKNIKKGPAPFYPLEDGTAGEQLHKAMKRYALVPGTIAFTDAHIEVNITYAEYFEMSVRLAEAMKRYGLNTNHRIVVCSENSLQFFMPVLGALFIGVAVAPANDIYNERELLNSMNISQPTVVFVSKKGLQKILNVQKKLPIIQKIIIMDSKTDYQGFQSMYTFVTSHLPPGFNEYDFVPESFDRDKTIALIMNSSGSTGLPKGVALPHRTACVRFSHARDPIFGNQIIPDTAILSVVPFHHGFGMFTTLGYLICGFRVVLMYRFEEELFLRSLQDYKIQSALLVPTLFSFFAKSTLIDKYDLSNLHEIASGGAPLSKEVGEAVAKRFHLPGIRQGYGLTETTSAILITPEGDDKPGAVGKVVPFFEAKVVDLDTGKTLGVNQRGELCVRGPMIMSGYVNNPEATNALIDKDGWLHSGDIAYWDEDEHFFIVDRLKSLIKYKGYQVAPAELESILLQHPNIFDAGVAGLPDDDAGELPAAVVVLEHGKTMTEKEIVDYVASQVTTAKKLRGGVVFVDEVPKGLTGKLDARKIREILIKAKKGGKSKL

With `COc1ccc(C(=O)Nc2nc3ccc(OC)cc3s2)cc1`, the Potency was 5.8 µM (active).

Turning to `COc1cc(C(=O)Nc2cc(C)c(O)c(-c3nc4ccccc4s3)c2)cc(OC)c1OC`, the Potency entry is “inactive”.

For the molecule `COc1ccc(-c2nc3ccccc3s2)cc1NC(=O)c1ccc(F)cc1`, the Potency entry is “inactive”.
